# Screens (PubChem BioAssay)
# This is a sample that favours compounds with a hit; in the whole collection about 9.2% have one here.
# FLuc modulator – qHTS profiling assay for firefly luciferase inhibitor/activator using purifed enzyme and Km concentrations of substrates (counterscreen for miR-21 project); Luciferin 4-monooxygenase (Photinus pyralis), P08659; purified FLuc, Km substrates, luminescence inhibition; Potency, µM (top dose mostly 57.5 µM), without a hit: at the highest dose activity change, negative = inhibition, actives largely listed as inhibitors; 360,000 compounds, 6.9% hits;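 note: plate controls were vehicle for no effect and reference inhibitor for full effect; nearly all actives have a fitted effect of over 55% in size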
# Target sequence (P08659 whole entry, looked up): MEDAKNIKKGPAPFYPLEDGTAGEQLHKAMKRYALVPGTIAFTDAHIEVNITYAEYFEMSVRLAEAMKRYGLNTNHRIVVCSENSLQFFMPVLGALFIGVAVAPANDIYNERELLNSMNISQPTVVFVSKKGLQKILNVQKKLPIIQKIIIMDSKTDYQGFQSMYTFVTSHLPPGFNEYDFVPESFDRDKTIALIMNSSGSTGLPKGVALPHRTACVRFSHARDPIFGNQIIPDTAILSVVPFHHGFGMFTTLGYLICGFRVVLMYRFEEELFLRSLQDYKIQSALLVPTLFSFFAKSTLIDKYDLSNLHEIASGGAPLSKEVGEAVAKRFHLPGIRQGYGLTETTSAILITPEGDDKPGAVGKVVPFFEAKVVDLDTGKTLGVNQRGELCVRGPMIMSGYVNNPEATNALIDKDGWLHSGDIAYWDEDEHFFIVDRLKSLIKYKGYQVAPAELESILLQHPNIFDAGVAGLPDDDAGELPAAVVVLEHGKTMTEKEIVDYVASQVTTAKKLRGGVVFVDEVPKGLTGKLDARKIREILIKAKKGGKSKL
#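 Purified P. pyralis luciferase (10nM final) with 10uM D-luciferin and 10uM ATP (Km levels) in 50mM Tris acetate pH 7.5, 10mM Mg acetate, 0.01% Tween-20, 0.05% BSA; qHTS 6-point titration, ~60 µM downward; luminescence read.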
# Rab9 promoter act – qHTS Assay for Rab9 Promoter Activators | Huh7 Rab9 promoter-luciferase reporter, luminescence, 24 h | Potency, µM (top dose mostly 9.22 µM), for the others: at the top dose activation, negative = inhibition, usual class: activators | 320,000 compounds, 2.8% hits | AID 485297, 2010; note: % of control where 0% means no effect; nearly all actives have a fitted effect of over 60% in size
#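 Quantitative HTS format; Huh7 Rab9-luciferase reporter cells (1500/well) receive compound 2 h post-plating, incubate 24 h at 37 °C, then get luciferase reagent for 10 min before luminescence reading.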
# SMN2 splice up – qHTS Assay for Enhancers of SMN2 Splice Variant Expression; HEK293 SMN2-luciferase splicing reporter, luminescence, 30-36 h; Potency, µM (series often up to 46.1 µM), for inactives: top-dose activity change, positive = activation, hits mostly activators; 210,000 compounds, 2.8% hits; AID 1458, 2008; note: % of control where 0% means no effect; nearly all actives have a fitted effect of over 55% in size
#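 HEK293 cells carry an SMN2 minigene-luciferase reporter in which exon 7 inclusion puts luciferase in frame. Cells were seeded at 2000 cells/well, attached for 10-12 hours, then exposed to compounds for 30-36 hours at 37C before ONE-Glo luminescence.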
# ELG1 DNA repair – qHTS screen for small molecules that inhibit ELG1-dependent DNA repair in human embryonic kidney (HEK293T) cells expressing luciferase-tagged ELG1. Potency, µM (top dose mostly 46.1 µM), for inactives: at the top dose activity change, negative = inhibition, most hits filed as inhibitors. HEK293T ELG1-luciferase reporter, luminescence, 16 h; DNA damage induced by 5-fluorouridine. 330,000 compounds, 2.3% hits. AID 504467, 2011; note: % is set by controls: 0 for no effect and ±100 for the full control effect; nearly all actives have a fitted effect of over 55% in size
#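 Cells (2,000 per well) received 5-fluorouridine plus test compound or DMSO and were incubated 16 hr at 37 °C, 5% CO2. Luciferase activity was read by luminescence 30 min after ONE-Glo addition; signal suppression marked inhibition of damage-induced ELG1 function.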
# ELG1 genotox – qHTS screen for small molecules that induce genotoxicity in human embryonic kidney (HEK293T) cells expressing luciferase-tagged ELG1 | HEK293T ELG1-luciferase reporter, luminescence, 16 h | Potency, µM (titrated, usually from 46 µM), without a hit: top-dose activity change, positive = activation, hits mostly activators | 330,000 compounds, 1.3% hits | AID 504466, 2011; note: % of control where 0% means no effect; nearly all actives have a fitted effect of over 60% in size
#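 HEK293T cells expressing luciferase-tagged ELG1 were exposed to compound or DMSO vehicle for 16 hr at 37 °C and 5% CO2. Luciferase activity was then measured with ONE-Glo after 30 min at room temperature.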
# NPC1 prom act – qHTS Assay for NPC1 Promoter Activators. 320,000 compounds, 2.4% hits. Potency, µM (series often up to 9.22 µM), inactives show at the top dose activation, most hits filed as activators. Huh7 NPC1 promoter luciferase reporter, 24 h; note: % of control where 0% means no effect; nearly all actives have a fitted effect of over 60% in size
#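 Compounds in DMSO were transferred onto Huh7 NPC1-luciferase reporter cells pre-incubated 2 h; after 24 h at 37 °C, Amplite reagent was dispensed and luminescence recorded 10 min later.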
# * = called active by the depositor; ? = inconclusive; . = no result shown; [ ] = dose if it differs, or a comment. Calls come from the whole dose curve; as a rule, active = well fitted curve in the direction sought with a large enough effect; inconclusive = small, poorly fitted or top-dose-only effect, or another doubt; inactive = no such curve, though single readings can be large; an effect the other way counts as inactive or inconclusive. Potency is the fitted concentration of half-maximal effect.
SMILES,FLuc modulator,Rab9 promoter act,SMN2 splice up,ELG1 DNA repair,ELG1 genotox,NPC1 prom act
O=C(NC(=S)N1CCN(c2ccc(O)cc2)CC1)c1cccs1,-20%,-6%,.,13µM*,2%,9%
O=C(Nc1ccccc1O)c1ccc([N+](=O)[O-])cc1,-18%,29%,.,27%,-4%,?
O=C(Nc1ccc(Cl)cc1)ON=C1CCCC1,17µM*,3.5µM*,-5%[1.84 µM],?,?,16%
COc1cccc(-c2cc(C(=O)NCC3CCCO3)c3cc(C)cc(C)c3n2)c1 (stereo unspecified),1.9µM*,16%,.,12%,15%,-4%
CCCCCn1c(=O)[nH]c2cc(C(=O)NCc3ccc(F)cc3)ccc2c1=O,-1%,.,-16%,.,.,.
O=C(NCCN1CCOCC1)c1cc(-c2ccc(F)cc2)nc2ccccc12,?,1%,.,11%,1%,1%
NC(=S)N/N=C1\CC(c2ccc3c(c2)OCCCO3)Oc2ccc(F)cc21 (stereo unspecified),15µM*,1%,.,3.7µM*,-7%,-1%
COc1ccc(N2CCN(C(=O)c3cc4cc5ccc(Cl)cc5nc4o3)CC2)cc1,0%,.,-3%,.,.,.
CN(C)c1ccc(-c2nc3cnccn3c2Nc2ccc3c(c2)OCCO3)cc1,11µM*,?,.,?,18%,?
COc1ccc(S(=O)(=O)N2CCOC2CNC(=O)C(=O)NCCc2ccccc2)cc1 (stereo unspecified),-5%,-7%,.,21µM*,-2%,-1%
CCCN1C(=O)c2cc(C(=O)Nc3ccccc3C)ccc2C1Nc1ccccc1C (stereo unspecified),2%,-15%,.,23µM*,-7%,1%
CC(=O)Nc1ccc(OCc2nnc(-c3ccc(Cl)cc3)o2)cc1,?,20%,6%,?,18%,14%
CC1=C(C(N)=O)C(c2ccccc2Br)n2ncnc2N1 (stereo unspecified),-1%,.,.,.,.,.
CN1C(=O)/C(=C\c2ccccc2)Sc2ccc(C(=O)N3CCN(c4ccccn4)CC3)cc21,?,6%,-18%,-23%,-6%,-5%
CC[C@]12CCCN3CCc4c(n(c5ccccc45)C(=O)C1)[C@@H]32,-2%,-14%,.,-15%,4%,-19%
COc1ccc(S(=O)(=O)N2CCOCC2)cc1NC(=O)Cc1c(Cl)cccc1Cl,3%,-5%,8%,6%,3%,-1%
Cc1c(Cl)c(S(N)(=O)=O)cc2c1=NC=NS=2(=O)O,.,.,-2%[9.22 µM],.,.,.
Cc1ccc2nc(NC(=O)CCNS(=O)(=O)c3ccc(Br)s3)sc2c1,19µM*,4%,-11%,-18%,-4%,1%
COC(=O)N/N=C(\C)c1ccc(Br)cc1,?,25%,-34%,?,10%,3%
COc1cccc(C(=O)NC(=O)Nc2cc(C)on2)c1,?,1.6µM*,11µM*,?,?,?
COc1ccc(C(C)=O)cc1COc1ccc(F)cc1,6%,-4%,-11%,14%,-2%,-10%
COc1ccccc1C(=O)N/N=C/C(C)=C/c1ccccc1,9.5µM*,15%,.,?,14%,?
CC(C)OCCCNC(=O)c1ccccc1NC(=O)C1=CSCCO1,-1%,0%,.,-8%,-5%,2%
Cc1cc(NC(=O)CSc2nnc(-c3cccc(Cl)c3)o2)no1,1%,23%,.,0%,5%,4%
CCOCCN1CCN(c2c(CC)c(C)nc3cc(-c4cc(OC)cc(OC)c4)nn23)CC1,-7%,1%,-60%,6.5µM*,-6%,-8%
SMILES,FLuc modulator,Rab9 promoter act,SMN2 splice up,ELG1 DNA repair,ELG1 genotox,NPC1 prom act
Cc1c(C(=O)N(C)C)sc2c1c(=O)n(-c1ccc(F)cc1)c(=O)n2Cc1ccccc1C#N,1%,.,.,.,.,.
Cc1cc(N)n2nc(-c3ccccc3)c(-c3ccccc3)c2n1,-11%,0%,.,?,5%,-5%
Cc1cc(C)cc(C(=O)Nc2ccc(NC(=O)Cc3ccccc3)cc2)c1,-1%,0%,-14%,?,?,-1%
CCc1ccc(OCc2nnc(SCC(=O)NC3CCCCC3)o2)cc1,11µM*,1%,.,1%,2%,-1%
CC(C)C(=O)Nc1ccc(-c2csc(-c3ccccc3)n2)cc1,?,?,?,?,22%,2.2µM*
O=C(O)c1ccccc1C(=O)c1ccc(N2CCCC2)c([N+](=O)[O-])c1,24µM*,24%,-2%,?,9%,10%
Fc1ccc(F)c(C2=NNC(=NCC3CCCO3)SC2)c1 (stereo unspecified),?,2.2µM*,?,3%,14%,?
CCN(CC)CC1CCCCN1CC(=O)N1c2ccccc2C(=O)Nc2cccnc21 (stereo unspecified),3%,-3%,0%,.,.,-3%
O=C(NCc1n[nH]c(=O)c2ccccc12)C1CC(=O)N(c2ccc(Cl)cc2)C1 (stereo unspecified),-6%,-2%,.,3%,1%,5%
CCN(CC)c1ccc(/C=N/NC(=O)c2cccc(N3CCCC3=O)c2)cc1,15µM*,-3%,-5%,?,8%,7%
Cc1nn(-c2ccccc2)c(Cl)c1C(=O)NNC(=O)c1ccccc1O,?,-2%,.,?,12%,20%
O=C(CCCN1C(=O)/C(=C/c2ccccc2Cl)SC1=S)NNC(=O)c1ccncc1,15µM*,-14%,.,?,-9%,-13%
COc1ccc(C2CC(c3ccc(C)o3)=NN2C(C)=O)cc1 (stereo unspecified),?,?,13µM*,?,?,?
CCOC(=O)Nc1cccc(OCC(=O)Nc2ccc3c(c2)CCC3)c1,.,.,.,?,2%,.
Cc1cccc(C(=O)NCC(=O)OCc2cc(=O)n3nc(CC(C)C)sc3n2)c1,-3%,.,.,.,.,.
O=[N+]([O-])c1ccc(CNc2ccc(Cl)cc2)s1,-3%,2%,.,?,-3%,2%
O=c1cc(N=Nc2ccc(Cl)cc2)[nH]c(=O)[nH]1,-14%,-50%,.,23µM*,-16%,-28%
O=C(Nc1ccccc1C(=O)Nc1ccncc1)c1cccc([N+](=O)[O-])c1,0.095µM*,2.2µM*,.,?,?,2.8µM*
O=C(NCc1ccc2c(c1)OCO2)c1cc(-c2ccc(Cl)cc2Cl)on1,12µM*,0%,-4%,10%,-4%,2%
